D2 ag-1 – agonists of human D2 dopamine receptor. AID 485358. P14416. HEK293 T-REx D2 cells, calcium flux agonist mode. activation, % at 2 µM. 340,000 compounds, 0.53% hits;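 active means activation over 3 SD above normal in the single-dose calcium agonist read, cut at about 30% in these data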
Target sequence (P14416 whole entry, looked up): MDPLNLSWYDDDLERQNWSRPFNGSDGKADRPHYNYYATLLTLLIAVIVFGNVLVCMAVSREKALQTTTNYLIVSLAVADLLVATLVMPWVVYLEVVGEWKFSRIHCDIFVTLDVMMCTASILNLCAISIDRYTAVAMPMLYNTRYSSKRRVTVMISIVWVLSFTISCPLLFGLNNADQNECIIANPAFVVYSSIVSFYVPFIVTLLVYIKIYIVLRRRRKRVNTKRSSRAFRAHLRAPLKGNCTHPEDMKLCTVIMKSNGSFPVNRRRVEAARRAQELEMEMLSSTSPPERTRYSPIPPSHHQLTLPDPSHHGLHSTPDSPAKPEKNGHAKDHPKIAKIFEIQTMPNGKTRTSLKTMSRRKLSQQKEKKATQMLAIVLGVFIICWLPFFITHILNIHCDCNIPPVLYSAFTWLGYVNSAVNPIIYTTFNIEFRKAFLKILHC
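Agonism is scored from calcium flux in a force-coupled, inducible HEK293 cell line expressing D2, read kinetically for 180 s after compound addition against dopamine controls.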
D2 PAM-1 – human D2 receptor positive allosteric modulation | P14416 | 360,000 compounds, 0.23% hits | potentiation, % (test concentration not listed) | DiscoveRx D2 beta-arrestin cells, luminescence, 90 min; 100% = 57 uM dopamine signal; in the data active means potentiation above about 50%; inconclusive means mostly about 30% to 49%
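D2 cells co-treated with compound plus 50 nM dopamine (EC20) for 90 min at 37 deg C to detect potentiation. Beta-arrestin recruitment was read as enzyme-fragment luminescence after 1 h at ambient temperature. Full response was set by 57 uM dopamine.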
D2 PAM-2 – D2 dopamine receptor (human) potentiation | 340,000 compounds, 0.34% hits | AID 485347 | potentiation, % at 10 µM | HEK293 T-REx D2, calcium flux, EC20 dopamine potentiation | P14416;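 active means potentiation over 3 SD above the plate norm, cut at about 30% in these data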
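Cells plated with tetracycline inducer and held overnight at 30 C; calcium dye loaded 30–90 min at room temperature; baseline taken, compound added and read 180 s; EC20 dopamine then added and read 180 s.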
D2 antagonist – D2 dopamine receptor (human) antagonism; HEK293 TREx D2 cells, calcium flux, dopamine EC80; inhibition, % at 10 µM; 340,000 compounds, 2% hits; AID 485344; in the data active means inhibition above about 30%; inactive means below that, where a call was filed
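Compounds are added to dye-loaded, induced HEK293 T-REx cells coupled to calcium release via D2; after a 3 min kinetic read an EC80 dopamine stimulus is given and fluorescence is recorded for 3 more min.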
D2 ag-2 – activates the human D2 dopamine receptor. P14416. DiscoveRx PathHunter D2 beta-arrestin, luminescence, 90 min; 100% = 57 uM dopamine signal. activation, % (no concentration beside the values). 360,000 compounds, 0.084% hits. AID 624465; in the data active means activation above about 40%; inconclusive means between about 15% and that limit
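Agonist mode: compounds alone added to overnight-plated D2 PathHunter cells for 90 min at 37 C, with 57 uM final dopamine (EC100) defining full response. Beta-arrestin recruitment detected by chemiluminescent reagent, read after 1 h at ambient temperature.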
Hits are given with their value; – = inactive; ? = inconclusive; · = no result given. Shown are actives, neighbours in structure and some others; about 2.4% of the full set was active somewhere.

SMILES	D2 ag-1	D2 PAM-1	D2 PAM-2	D2 antagonist	D2 ag-2
COc1ccc(OC)c(S(=O)(=O)Nc2ccc(O)c3ccccc23)c1	–	89	–	–	?
COc1ccc(-n2ncc3c2CC(C)(C)CC3NC(=O)CCC2=NNC(=O)CC2)cc1 (configuration not stated)	–	–	–	–	–
CCOc1ccc(CN2CCCC(CO)(Cc3ccc(F)cc3)C2)cc1 (configuration not stated)	–	–	–	68	–
CCCC(C)c1nnc(NC(=O)CS(=O)(=O)Cc2ccccc2)s1 (configuration not stated)	–	–	30.2	–	–
Cc1ccc(-c2nn(-c3ccccc3Cl)cc2C(=O)NCC2CCCO2)cc1 (configuration not stated)	–	–	–	31	–
COc1ccccc1N1CCN(Cc2ccc(OC)c(OC)c2OC)CC1	–	–	–	81	–
CN1CCCN(CC(O)COCc2cccs2)CC1 (configuration not stated)	–	–	–	–	–
Cc1cc(C(=O)NC2CCCCC2)c2cc(F)ccc2n1	–	–	–	31	–
CC(=O)N1c2ccc(S(=O)(=O)N3CCC(C(=O)Nc4cc(C)cc(C)c4)CC3)cc2CC1C (configuration not stated)	–	–	–	70.6	–
Cn1c(SCC(=O)Nc2cc([N+](=O)[O-])ccc2F)nnc1C(F)(F)F	–	–	–	–	–
O=C(Cn1ccc(C(F)(F)F)n1)N=Nc1c(O)[nH]c2ccc(Br)cc12	–	–	42	–	–
OCCN1CCN(CC/C=C2/c3ccccc3CSc3ccccc32)CC1	·	–	·	·	–
COc1ccc([N+](=O)[O-])cc1NC(=O)C(C)Sc1ccc(C)cc1 (configuration not stated)	–	–	–	–	–
Cc1onc(-c2c(Cl)cccc2Cl)c1CO/N=C(\C#N)c1c(Cl)cccc1Cl	–	–	–	30.1	–
CC(=O)C(Cc1ccccc1)NC(=O)CN1CCc2ccccc2C1 (configuration not stated)	–	–	–	–	–
CCOC(=O)c1cc(-c2ccc(C)o2)n[nH]1	–	–	–	30	–
CN1CCN(C2=Nc3cc(F)ccc3Cc3ccccc32)CC1	–	·	–	32.9	·
COc1cc(/C=C(\C#N)C(=O)Nc2ccccc2C(=O)O)cc(Cl)c1OC	–	–	40.2	–	–
Cc1cc(C)c2nc(N3CCC(C(=O)N4CCCC4)CC3)sc2c1	–	–	–	–	–
CN(CCCCOc1ccc(F)cc1)Cc1ccccc1	–	–	–	33	–
C/C=C/c1ccc(OCCCCN2CC(C)CC(C)C2)c(OC)c1 (configuration not stated)	–	–	–	38	–
COc1ccc(S(=O)(=O)N2CC(=O)Nc3ccccc32)cc1Cl	–	–	60	–	–
COc1ccc(-c2ccc(-c3noc(C4CCCCC4)n3)c(OC)n2)cc1	–	–	–	–	–
CC(=O)NNC(=S)NC(=O)C(c1ccccc1)c1ccccc1	–	–	–	–	–
Cc1ccc(C(=O)N2CCN(CCNC(=O)C(=O)Nc3ccc(Cl)cc3)CC2)cc1	–	–	–	–	–
SMILES	D2 ag-1	D2 PAM-1	D2 PAM-2	D2 antagonist	D2 ag-2
Cc1cccc(NC(=O)c2cn(-c3ccccc3)nc2-c2ccccc2)c1	–	–	–	40	–
COc1cccc(/C=N/NC(=O)c2cc3c(OC)ccc(OC)c3[nH]2)c1O	–	52.0	–	–	–
FC(F)(F)c1ccccc1CN1CCN(C2CCCCCC2)CC1	–	–	–	44	–
CC(=O)NC(CC(=O)OCC(=O)N1c2ccccc2NC(=O)C1(C)C)c1ccccc1 (configuration not stated)	–	–	–	52	–
CCSc1nc2c(c(=O)[nH]c(=O)n2C)n1C/C=C(/C)Cl	–	–	48.4	–	–
CC(=O)N1c2ccc(S(=O)(=O)NCC3CCC(C(=O)Nc4ccc(C)cn4)CC3)cc2CC1C (configuration not stated)	–	–	34.2	–	–
O=C(O)CCCCCNS(=O)(=O)/C=C/c1ccccc1	–	–	–	–	–
CCc1c(C)sc2nc(C(C)C)nc(SCC(=O)N3CCc4ccccc4C3)c12	–	–	–	44	–
CN(CCOc1ccccc1)CCOc1ccccc1	–	–	–	37	–
COC(=O)CCC(=O)OC1(C)C(=O)C=C2C=C(C3CC3)N(Cc3ccc(OC)cc3)C=C2C1=O (configuration not stated)	–	–	–	–	–

Assay outcomes deposited in PubChem by National Center for Advancing Translational Sciences (NCATS).
